# From PubChem
# Tau FP inhib = tau fibrillization inhibition (FP). Potency, µM (doses to about 57.7 µM), for the others: at the highest dose activity, negative = inhibition, most hits filed as inhibitors. K18 P301L tau heparin fibrillization, Alexa594 FP, 6 h. P10636. 0.39% of 280,000 active; note: potency is the fitted concentration of half-maximal effect; % is set by controls: 0 for no effect and ±100 for the full control effect; nearly all actives have a fitted effect of over 55% in size
# Target sequence (P10636 561-689 P618L limits assumed): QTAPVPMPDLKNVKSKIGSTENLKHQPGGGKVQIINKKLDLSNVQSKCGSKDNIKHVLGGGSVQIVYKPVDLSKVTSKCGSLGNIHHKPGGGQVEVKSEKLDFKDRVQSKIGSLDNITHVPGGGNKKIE
#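 Compound effects on tau fibrillization are measured by Alexa 594 fluorescence polarization (ex 555, em 632 nm). K18 P301L tau is used at 15 uM with 0.24 uM labeled tracer, and 20 uM heparin induces aggregation over 6 hr at 37 C.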
# CBFb-RUNX1 inh = blocks binding between human CBF-beta and RUNX1 | 230,000 tested, under 10 active | AID 1477 | AlphaScreen CBFb-His/RUNX1-biotin binding, biochemical | Q01196+Q13951 | Potency, µM (highest dose often 59.8 µM), for inactives: top-dose activity, negative = inhibition, hits mostly inhibitors; note: % of control where 0% means no effect
# Target sequence (Q01196 whole entry, looked up): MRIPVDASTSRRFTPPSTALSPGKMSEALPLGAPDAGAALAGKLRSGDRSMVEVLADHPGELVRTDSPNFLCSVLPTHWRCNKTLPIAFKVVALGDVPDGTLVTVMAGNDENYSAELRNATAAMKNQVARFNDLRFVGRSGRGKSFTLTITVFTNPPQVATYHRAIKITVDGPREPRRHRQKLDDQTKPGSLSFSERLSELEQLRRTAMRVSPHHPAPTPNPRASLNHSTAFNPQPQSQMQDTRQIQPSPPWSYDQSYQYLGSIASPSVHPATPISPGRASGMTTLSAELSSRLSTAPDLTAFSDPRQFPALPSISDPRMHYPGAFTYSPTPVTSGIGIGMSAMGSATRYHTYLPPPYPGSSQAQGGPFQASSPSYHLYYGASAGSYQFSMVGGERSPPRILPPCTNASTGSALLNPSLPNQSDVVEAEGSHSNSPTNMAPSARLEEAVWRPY
# Target sequence (Q13951 whole entry, looked up): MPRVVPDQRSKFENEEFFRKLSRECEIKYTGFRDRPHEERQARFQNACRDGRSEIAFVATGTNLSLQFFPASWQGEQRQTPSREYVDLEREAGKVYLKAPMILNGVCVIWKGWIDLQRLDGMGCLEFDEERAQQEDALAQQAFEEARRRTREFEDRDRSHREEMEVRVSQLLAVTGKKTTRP
#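 Inhibition was taken as any reduction in AlphaScreen signal from the CBF-beta–RUNX1 pair (His and biotin tags, 30 nM each), measured after compound (15 min) and bead (90 min) incubations at room temperature.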
# JMJD2E inh = inhibitors of human JMJD2E histone demethylase; JMJD2E catalytic domain, FDH-coupled NADH fluorescence (FDH is formaldehyde dehydrogenase); Potency, µM (series often up to 57.1 µM), for inactives: top-dose activity change, negative = inhibition, usual class: inhibitors; 1.6% of 230,000 active; AID 2147; active = well fitted inhibition curve with a large enough effect, not every such curve was filed as active; inconclusive = small, poorly fitted or top-dose-only effect, or another doubt; inactive = no such curve, though single readings can be large or run the other way;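 note: potency is the fitted concentration of half-maximal effect; 0% = wells with enzyme and -100% = buffer wells without enzyme; nearly all actives have a fitted effect of over 50% in size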
# Tau fibril ThT = inhibitors of human tau fibril formation, thioflavin T binding. recombinant tau K18 P301L, heparin-induced fibrillization, ThT fluorescence. Potency, µM (highest dose often 57.4 µM), for inactives: at the highest dose activity, negative = inhibition, most hits filed as inhibitors. 2.1% of 270,000 active. P10636; note: potency is the fitted concentration of half-maximal effect; % is set by controls: 0 for no effect and ±100 for the full control effect; nearly all actives have a fitted effect of over 55% in size
#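 Fibril formation assay: tau K18 P301L at 15 uM with trace Alexa 594 label, heparin inducer 20 uM, pH 7 sodium acetate buffer, 37 C for 6 hr; endpoint ThT signal.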
# Tau fluor counter = counter-screen for tau fibril formation inhibitors | tau K18 P301L Alexa594 fluorescence, heparin fibrillization | Potency, µM (titrated, usually from 57.7 µM), inactives show at the highest dose activity change, negative = decrease | 0.93% of 280,000 active; note: potency is the fitted concentration of half-maximal effect; % is set by controls: 0 for no effect and ±100 for the full control effect; nearly all actives have a fitted effect of over 55% in size
#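 Human tau K18 P301L (15 uM unlabeled, 0.24 uM Alexa 594-labeled) in 100 mM sodium acetate pH 7 with 20 uM heparin, 6 hr at 37 C. ThT 30 uM added, 1 hr ambient; Alexa 594 FP and total fluorescence read at 555/632 nm.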
# Lamin A splicing = changes lamin A minigene splicing in HeLa cells; HeLa LMNA splicing GFP/RFP minigene ratio, 48 h; Potency, µM (top dose mostly 46.1 µM), for the others: top-dose ratio change, negative = inhibition, actives largely listed as inhibitors; 0.01% of 200,000 active; AID 1487; active = well fitted inhibition curve with a large enough effect in the signal ratio, with a control signal flat, not every such curve was filed as active; inconclusive = small, poorly fitted or top-dose-only effect, or effect the other way, or a change in a side signal; the % refers to the signal ratio; note: potency is the fitted concentration of half-maximal effect; % is set by controls: 0 for no effect and ±100 for the full control effect
#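 S3 HeLa stable clones carrying a lamin A-EGFP splicing minigene plus DsRed2 were seeded at 600 cells/well in Opti-MEM with 2% FBS, pin-dosed and incubated 48 h at 37°C. Acumen cytometry (488 nm) gave the GFP/RFP total-intensity ratio.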
# The depositor's hits bear a star; ? = inconclusive; . = no result given; [ ] = remark or other dose. A selection: hits, their analogues and other compounds. The true share with any hit is near 3.2%. Unless noted, calls come from the whole dose curve; as a rule, active = well fitted curve in the direction sought with a large enough effect; inconclusive = small, poorly fitted or top-dose-only effect, or another doubt; inactive = no such curve, though single readings can be large; an effect the other way counts as inactive or inconclusive.
SMILES,Tau FP inhib,CBFb-RUNX1 inh,JMJD2E inh,Tau fibril ThT,Tau fluor counter,Lamin A splicing
Oc1ccccc1O,?,-19.4%,14.1µM*,?,?,?
C=CCN1C(=O)/C(=C/c2ccc(N3CCOCC3)o2)C(=O)NC1=S,-1.0%,4.0%,-4.4%,0.1%,2.8%,?
CCOc1ccc2nc(N=Nc3c(O)[nH]c(=O)[nH]c3=O)sc2c1,1.4%,-26.6%,-0.6%,4.47µM*,-17.3%,.
CN1CC[C@]2(C)c3cc(O)ccc3N(C)[C@@H]12,.,-0.3%[21.7 µM],2.24µM*,.,.,-1.6%
O=C(N=Nc1c(O)n(C2OC(=O)c3ccccc32)c2ccccc12)c1ccco1 (stereo not given),4.1%,11.2%,7.9%,?,-2.0%,.
C=CCN1CC[C@]23CCCCC2[C@H]1Cc1ccc(O)cc13 (stereo not given in full),-7.4%,-4.2%,-0.5%,-10.0%,-13.4%,?
C=C/C(=C/C(=O)C[C@H](C)C[C@@H](C)CC[C@H](O)[C@H](C)C(=O)C[C@@H](O)[C@H](C)[C@@H](C)OC(=O)C[C@@H](O)C1=C(C)C(=O)OC1=O)CC,0.6%[11.6 µM],1.7%[13.1 µM],.,-13.9%[11.5 µM],-0.2%[11.6 µM],.
CN(C)c1ccc(N(C)C)cc1,.,-8.2%[21.7 µM],.,.,.,.
O=[N+]([O-])c1cc(F)c(N2CCCCCC2)cc1N1CCNCC1,-0.7%,4.1%,9.8%,?,-9.2%,-16.5%[46 µM]
Cc1cc(Br)ccc1N1C(=O)CC(=O)NC1=O,?,-5.0%,-1.7%,12.6µM*,-8.1%,-6.8%
Cc1cc(C)c(Cn2c3ccccc3c3cnn(CC(=O)NCc4ccc(Cl)cc4)c(=O)c32)c(C)c1,?,.,.,-3.5%,-6.1%,.
CC(C)(C)C(=O)OC1=CN(Cc2ccccc2)S(=O)(=O)c2ccccc21,-2.5%,.,.,-4.0%,-24.2%,?
Cl.Cl.Cl.Cl.Cl.Cl.N.N.N.N.NNNNN.NNNNN.O.O.[Ru].[Ru].[Ru],?,-0.1%[21.7 µM],31.6µM*,22.4µM*,?,.
CC[n+]1c(/C=C/C=C/c2ccc(N(C)C)cc2)sc2ccccc21,6.31µM*,-16.7%,-2.9%,1.12µM*,10µM*[quencher],.
CCOC(=O)c1c(C)[nH]c(C)c1S(=O)(=O)N1CCC(C(=O)N2CCN(c3ccc(Cl)cc3)CC2)CC1,?,.,.,-6.5%,-23.6%,2.8%[46 µM]
CC[n+]1c(/C=C/N(C)c2ccccc2)sc2ccc(Cl)cc21,4.5%,-2.7%,-4.2%,?,?,?
CCOc1ccc2nc(N=Nc3c(O)[nH]c(=S)[nH]c3=O)sc2c1,-1.1%,-14.5%,-5.8%,2.24µM*,?,-10.7%[46 µM]
CCOC(=O)c1sc(N=Nc2c(O)[nH]c(=O)[nH]c2=O)c(C(=O)OCC)c1C,6.9%,-5.2%,0.4%,3.4%,3.0%,?
C[C@@H]1O[C@@H](O[C@H]2CC[C@@H](O[C@H]3[C@H](O)C[C@H](c4ccc5c(c4O)C(=O)C4=C(C5=O)[C@@]5(O)C(=O)C[C@](C)(O[C@H]6CC[C@H](O[C@H]7C=CC(=O)[C@H](C)O7)[C@H](C)O6)C[C@@]5(O)C=C4)O[C@@H]3C)O[C@H]2C)C=CC1=O,.,-10.4%,.,.,.,.
CCN(CC)c1ccc(C=C2C(=O)N(C)C(=S)N(C)C2=O)o1,-11.5%,-5.3%,-1.8%,10µM*,-1.2%,-2.3%
N#C/C(=C\c1ccc(O)c(O)c1)C(N)=S,?,?,?,2.24µM*,?,.
CC(C)(C)NCC1(CO)SC(N)=NC1=O (stereo not given),-9.2%,-0.8%,2.4%,-5.0%,2.4%,?
O=C(O)c1ccccc1O,-6.1%,7.0%,?,-8.4%,-8.4%,-3.3%
O=C(Nc1nc2c(s1)CCCCCC2)Nc1ccc(F)cc1F,-10.4%,.,.,7.1%,-18.9%,?
O=C1NC(=O)C(=Cc2ccc(N3CCOCC3)o2)C(=O)N1,-8.0%,-8.9%,17.8µM*,?,1.7%,.
SMILES,Tau FP inhib,CBFb-RUNX1 inh,JMJD2E inh,Tau fibril ThT,Tau fluor counter,Lamin A splicing
Cc1ccccc1-n1c(O)c(/C=N/N2CCCCC2c2cccnc2)c(=O)[nH]c1=O (stereo not given),-8.6%,1.2%,-0.8%,6.2%,10.5%,?
CN(C)c1ccc(/C=C/C=C/c2sc3ccccc3[n+]2C)cc1,?,-12.0%,-1.0%,6.31µM*,?,.
O=C(Nc1ccc(Br)cc1)c1cccc(S(=O)(=O)N2CCc3ccccc32)c1,?,.,.,10.0%,?,.
O=C(Nc1ccc(Br)cc1)c1ccc(F)c(S(=O)(=O)N2CCCc3ccccc32)c1,15.8µM*,.,.,-1.1%,7.08µM*[quencher],-22.8%[46 µM]
Cc1cc(C)cc(N2C(=O)/C(=C\c3ccc(N4CCN(C)CC4)o3)C(=O)NC2=S)c1,-2.8%,-7.6%,-14.6%,?,-9.4%,.
CCOC(=O)c1c(NC(=O)c2c(N)n(CCCOC)c3nc4ccccc4nc23)sc2c1CCCC2,11.5%,-2.4%,9.7%,?,?,3.7%
CN1C(=O)C(=Cc2ccc(N3CCCCC3)o2)C(=O)N(C)C1=S,?,4.7%,-3.4%,-9.3%,-8.6%,17.9%
Cc1ccccc1C(=O)Nc1sc2c(c1C(=O)O)CCC(C(C)(C)C)C2 (stereo not given),-7.9%,.,.,20µM*,?,.
NC[C@@H]1O[C@H](O[C@H]2[C@H](O)[C@@H](O[C@H]3[C@H](O)[C@H](N)C[C@H](N)[C@H]3O[C@@H]3O[C@H](CO)[C@@H](O)[C@H](O)[C@@H]3N)O[C@H]2CO)[C@@H](N)[C@H](O)[C@@H]1O,.,6.0%[21.7 µM],0.1%[25.5 µM],.,.,8.2%
CN(N=O)c1ccc(O)c(O)c1,-1.6%,.,10µM*,-6.0%,-9.2%,?
CCn1cc(C(=O)O)c(=O)c2cc(F)c(N3CCNCC3)cc21,8.1%,5.5%,15.8µM*,-3.2%,-5.5%,?
CCOc1ccc2nc(NC(=O)c3cccn(Cc4ccccc4C)c3=O)sc2c1,-8.2%,.,.,-1.4%,-17.2%,14.1%[46 µM]
O=C1C=CC(=O)c2c(O)cccc21,?,.,7.08µM*,11.2µM*,7.08µM*[quencher],.
C[C@H](CCC(=O)O)[C@H]1CC[C@@H]2[C@H]3CC[C@H]4C[C@H](O)CC[C@]4(C)[C@@H]3CC[C@@]21C,9.3%,5.8%[21.7 µM],9.1%,-5.0%,-1.2%,.
CC[n+]1c(-c2ccccc2)c2cc(N)ccc2c2ccc(N)cc21,11.2µM*,?,?,3.98µM*,?,?
CN1CC[C@@]2(C)c3cc(O)ccc3N(C)C12 (stereo not given in full),8.91µM*,14.8%,5.01µM*,7.08µM*,?,?
CCN(CC)c1ccc(/C=C2\C(=O)NC(=S)N(C)C2=O)o1,6.2%,6.4%,0.3%,14.1µM*,-9.9%,.
Cc1cccn2c(=O)cc(COc3cccc(NC(=O)COc4ccc(F)cc4)c3)nc12,-12.3%,.,.,-6.2%,-21.3%,?
